High-throughput results: PubChem BioAssay, National Center for Advancing Translational Sciences (NCATS)
Only some compounds are listed: those with a hit (about 15% of all), similar ones and a draw of the others.
ALOX12 inh = blocks human arachidonate 12S-lipoxygenase; hit rate 1.1% among 580,000; P18054; Potency, µM (highest dose often 108 µM), for the others: top-dose activity change, negative = inhibition, most hits filed as inhibitors; AID 1671190; purified 12hLO, xylenol orange hydroperoxide absorbance
Target sequence (P18054 whole entry, looked up): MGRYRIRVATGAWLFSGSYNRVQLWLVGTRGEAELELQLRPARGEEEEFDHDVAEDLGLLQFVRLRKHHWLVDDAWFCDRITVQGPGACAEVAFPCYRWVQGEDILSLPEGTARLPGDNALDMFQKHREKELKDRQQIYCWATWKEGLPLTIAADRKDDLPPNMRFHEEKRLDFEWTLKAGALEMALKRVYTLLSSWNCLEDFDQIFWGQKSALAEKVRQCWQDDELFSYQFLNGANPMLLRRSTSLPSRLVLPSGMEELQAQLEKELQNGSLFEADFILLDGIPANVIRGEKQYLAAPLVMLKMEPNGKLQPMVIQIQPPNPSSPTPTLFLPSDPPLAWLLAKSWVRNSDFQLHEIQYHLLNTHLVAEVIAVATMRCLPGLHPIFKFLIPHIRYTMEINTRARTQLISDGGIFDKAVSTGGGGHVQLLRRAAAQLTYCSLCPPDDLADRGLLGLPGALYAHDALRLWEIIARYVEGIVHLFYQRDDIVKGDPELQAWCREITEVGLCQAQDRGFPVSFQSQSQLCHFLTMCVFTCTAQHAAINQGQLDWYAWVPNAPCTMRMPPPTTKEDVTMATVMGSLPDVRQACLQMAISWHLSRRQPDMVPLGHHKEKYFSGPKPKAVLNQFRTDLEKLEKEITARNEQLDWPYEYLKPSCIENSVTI
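Purified human 12hLO (150 nM final) in 25 mM Hepes, 0.01% Triton X-100, pH 7.0 was preincubated 15 min at room temperature with compound. Then 40 uM arachidonic acid was added, 30 min. Hydroperoxide was read by Fe-XO absorbance ratio 573/405 nm.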
Gal4-VP16 FLuc = inhibits Gal4-VP16 luciferase reporter, ROR gamma counter-screen. Drosophila S2 Gal4-VP16 UAS-luciferase, luminescence, 20 h. Potency, µM (doses to about 53.6 µM), without a hit: at the top dose activity, negative = inhibition, actives largely listed as inhibitors. hit rate 3.5% among 310,000. AID 2546;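 further: Gal4-VP16 expression switched on by copper sulfate through the metallothionein promoter; nearly all actives have a fitted effect of over 50% in size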
DT40 TDP1 no CPT = qHTS for Inhibitors of human tyrosyl-DNA phosphodiesterase 1 (TDP1): qHTS in cells in absence of CPT; DT40 Tdp1-/- hTDP1 cells, no CPT, ATP luminescence, 48 h; Potency, µM (series often up to 46.2 µM), for the others: at the top dose activity change, negative = growth inhibition, usual class: inhibitors; hit rate 15% among 420,000; further: nearly all actives have a fitted effect of over 55% in size
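Growth kinetics read by CellTiter-Glo luminescence after ≥48 hr at 37 °C. Cells: DT40 Tdp1-/- stably carrying human TDP1, 400 per well, compound exposure in the absence of CPT (DMSO vehicle).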
DT40 TDP1 CPT = DT40-hTDP1 cell growth loss with CPT | AID 686979 | Potency, µM (highest dose often 46.2 µM), inactives show at the highest dose activity change, negative = growth inhibition, hits mostly inhibitors | chicken DT40 Tdp1-/-;hTDP1 cells + 20 nM CPT, ATP luminescence, 48 h | hit rate 12% among 420,000; further: nearly all actives have a fitted effect of over 55% in size
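Cell growth measured by CellTiter-Glo luminescence after a minimum 48 h, 37 C compound exposure with 20 nM CPT in Tdp1-knockout DT40 cells stably expressing hTDP1, seeded 400/well; qHTS titration format.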
RORg inh = inhibitors of mouse ROR gamma transcriptional activity. P51450. Drosophila S2 Gal4-RORgamma UAS-luciferase reporter, 20 h. Potency, µM (top dose mostly 53.6 µM), for the others: at the top dose activity change, negative = inhibition, most hits filed as inhibitors. hit rate 5.4% among 310,000. AID 2551; further: nearly all actives have a fitted effect of over 60% in size
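Drosophila S2 cells stably expressing Gal4-DBD/mouse RORγ fusion under metallothionein promoter plus UAS-luciferase; compound 1 h, then 700 uM CuSO4 induction for 20 h at ambient temperature; inhibition read as reduced luminescence.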
ELG1 repair inh = ELG1-dependent DNA repair inhibition; Potency, µM (doses to about 46.1 µM), for inactives: at the highest dose activity change, negative = inhibition, actives largely listed as inhibitors; AID 504467; hit rate 2.3% among 330,000; HEK293T ELG1-luciferase reporter, luminescence, 16 h; DNA damage induced by 5-fluorouridine; further: nearly all actives have a fitted effect of over 55% in size
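DMSO vehicle served as the neutral condition. Each well held 2,000 cells given 5-fluorouridine plus compound; after 16 hr at 37 °C/5% CO2, ONE-Glo was added and luciferase measured 30 min later.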
* = called active by the depositor; i = inactive; u = inconclusive; x = no result shown; ! = not confirmed by another sample; [ ] = dose if it differs, or a comment. The call rests on the fitted dose curve; in most records, active means well fitted curve in the direction sought with a large enough effect; inconclusive means small, poorly fitted or top-dose-only effect, or another doubt; inactive means no such curve, though single readings can be large; an effect the other way counts as inactive or inconclusive. On the % scale 0 is the no-effect control and ±100 the full control effect; potency means the concentration at half of the fitted maximal effect.

SMILES	ALOX12 inh	Gal4-VP16 FLuc	DT40 TDP1 no CPT	DT40 TDP1 CPT	RORg inh	ELG1 repair inh
Cc1ccc(S(=O)(=O)N2CCC(=O)N(C(COCc3ccccc3)C(C)C)CC2)cc1 (configuration not stated)	u	-6.3%	u	u	-7.3%	0.9%
CCN1CCN(Cc2cc(C)cc(CN(C)Cc3ncc(C)[nH]3)c2C)CC1	48.8%	x	x	x	x	x
NC(Cc1ccccc1)c1csc(NC(=O)Nc2ccccc2Oc2ccccc2)n1 (configuration not stated)	u	x	20.6µM*	-110.5%	x	x
COc1ccc(OC)c(/C=N\NC(=O)c2c(C)nc3cc(C)ccn23)c1	u	7.9%	-3.4%	11.3%	-4.7%[1.91 µM]	-3.6%
O=C(NCCc1ccccc1)c1ccc(S(=O)(=O)N2CCCCC2)cc1	1.4%	x	-16.9%	-17.5%	x	x
Cc1cc2cc(C=C(C#N)C#N)c(Cl)nc2cc1C	-12.7%	u	7.31µM*	7.31µM*	u	u
C=CCn1c(O)c(C2=c3ccccc3=NC2=O)c2ccccc21	-14.2%	3.98µM*	4.11µM*	u	4.47µM*	-14.2%
Cc1ccc(N2C(=O)c3oc4ccccc4c(=O)c3C2c2cccc(O)c2)nc1 (configuration not stated)	-2.7%[57.4 µM]	x	u	20.6µM*	x	x
CCOc1ccc(N(CC)S(=O)(=O)N2CCCC(C(=O)Nc3ccc(OC)c(Cl)c3)C2)cc1 (configuration not stated)	2.3%	x	23.1µM*	16.4µM*	x	x
O=C(NNc1nc2c(F)cccc2s1)C1=COCCO1	14.3%	-27.5%	-0.3%	-2.2%	11.2µM*	13.7%
COC[C@H]1NC(=O)CC[C@H]1C(=O)Nc1ccc2c(c1)OCCO2	41.0%	x	x	x	x	x
Cc1ccc(O)c(NC(=O)CSc2n[nH]c(-c3ccccc3)n2)c1	-10.1%	u	16.4µM*	u	u	4.4%
CN(Cc1cccc(C(F)(F)F)c1)C(=O)C1CCC(=O)N(CC2CCCCC2)C1 (configuration not stated)	48.3%	-4.9%	16.4µM*	u	51.0%	-2.3%
CCOC(=O)c1[nH]cnc1C(=O)N[C@@H](C)c1ccccc1	12.1%	x	-5.5%	-4.0%	x	21.3%
CCc1c(C)nc2c(-c3ccccc3)c(C)[nH]n2c1=O	8.8%	u	-24.1%	-27.7%	11.2µM*	-13.4%
COc1cc(-c2c(NC(=O)c3ccco3)oc3c(C)cccc3c2=O)cc(OC)c1OC	10.3%	5.1%	18.4µM*	-27.4%	19.2%	-7.5%
Cc1ccc2c(CN(C)Cc3cccc(F)c3)cc(=O)oc2c1C	u	-5.9%	u	u	16.9%	u
CC(C)Cn1c(CN(C)CCC2CCCCO2)cnc1S(=O)(=O)Cc1ccccc1 (configuration not stated)	-18.9%	x	x	x	x	x
Cc1ccc(NC(=O)N[C@@H]2C=C(C(=O)N[C@H](Cc3ccccc3)C(N)=O)C[C@@H](O)[C@@H]2O)cc1	11.2%	x	x	x	x	x
CCOC(=O)c1[nH]c(C)c(C(=O)Nc2ccc(Cl)cc2)c1C	7.4%[57.4 µM]	26.0%	-10.8%	8.6%	-16.6%	u
Cc1ccc(/C=C2\SC(=S)N(CCCC(=O)Nc3cccnc3)C2=O)cc1	x	2.24µM*	u	u	6.31µM*	u
COCCNC(=O)C(=O)N/N=C/c1cccs1	-2.5%	3.6%	1.7%	0.3%	7.6%	-1.3%
CCc1ccc(C(C)NC(=O)Cn2nc(-c3ccc(F)cc3)oc2=O)cc1 (configuration not stated)	-2.1%	x	x	x	x	x
O=C(Nc1ccc2nc(SCC(=O)N3CCCC3)sc2c1)c1cccc(Br)c1	u	x	16.4µM*	u	x	x
CCOc1ncccc1C(=O)Nc1cccc(-c2nc3cccnc3s2)c1	4.6%	2.1%	13µM*	u	11.0%	-27.5%
SMILES	ALOX12 inh	Gal4-VP16 FLuc	DT40 TDP1 no CPT	DT40 TDP1 CPT	RORg inh	ELG1 repair inh
COc1ccc(C(C(=O)NCc2ccccc2)N(Cc2cccnc2)C(=O)c2snc(C(N)=O)c2N)cc1OC (configuration not stated)	17.3%	-5.2%	-10.3%	-3.7%	-4.1%	-9.6%
Cc1ccc(/C=C2/SC(=S)N(CCC(=O)N3CCN(C)CC3)C2=O)cc1	-8.0%	6.5%	18.4µM*	u	-28.7%	-19.0%
CCC(C)Oc1cc(-c2ccnc(Nc3cccc(Cl)c3)n2)ccn1 (configuration not stated)	-21.3%	-23.0%	u	u	-9.0%	u
CCN(CC)C(=O)c1ccc2oc(CN3CCN(C(=O)Nc4cccc(Cl)c4C)CC3)nc2c1	0.0%	x	x	x	x	x
CCCc1c(C(=O)N/N=C/c2ccc(-c3ccccc3)cc2)nnn1-c1nonc1N	11.9%	x	-1.9%	-3.5%	x	x
COc1ccc2oc(=O)c(-c3nc(-c4ccccc4Cl)no3)cc2c1	10.8%	x	x	x	x	x
COc1ccc(CN2C=C(C(=O)OCc3noc(-c4cccc(OC)c4)n3)C(C)=NS2(=O)=O)cc1	-5.1%	x	x	x	x	x
Cc1cc(NC(=O)CSc2nnc3c4c(C)c(C)sc4ncn23)no1	3.6%	-6.1%	17.8µM*	u	0.8%	-1.2%
CCOC(=O)CSc1nc(-c2ccccc2)cc(C(F)(F)F)c1C#N	-24.6%	x	-11.1%	-9.9%	x	x
N#Cc1ccc(/C=C/C(=O)c2ccc3c(c2)OCO3)cc1	-5.0%	-6.0%	23.1µM*	16.4µM*	-28.1%	23.0%
O=S(=O)(NC[C@H]1O[C@@H](CO)[C@@H](O)[C@H]1N1CCN(c2ccccc2)CC1)c1ccc(F)cc1	22.4µM*	x	x	x	x	x
Cc1cccc(-n2cc(-c3ccc([N+](=O)[O-])cc3)[nH]c2=S)c1	-25.0%	3.98µM*	3.9%	8.4%	7.08µM*	12.1%
Cc1ccc(S(=O)(=O)Oc2ccc3c(c2)O/C(=C\c2cccnc2)C3=O)cc1	x	7.4%	20.6µM*	u	-4.9%	-6.5%
COc1cccc(NC(=S)N(Cc2ccco2)C(C)c2ccco2)c1 (configuration not stated)	-10.1%	17.8µM*	-21.4%	-15.7%	u	-9.8%
